Rows were chosen to be rich in hits. Some 1.2% of all compounds tested hit in one or more screens of this group.
gsp agonist – agonists of gsp mutant (McCune-Albright syndrome) | gsp mutant cells, cAMP HTRF, 30 min | Potency, µM (series often up to 76.9 µM), for inactives: at the top dose activation (cAMP increase), most hits filed as activators | 340,000 tested, 0.13% active | AID 624287; active means well fitted activation curve with a large enough effect; inconclusive means small, poorly fitted or top-dose-only effect, or another doubt; inactive means no such curve, though single readings can be large or run the other way; cell line not stated here;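 further: phosphodiesterase inhibitor Ro 20-1724 added with compounds to block cAMP breakdown; potency means the concentration at half of the fitted maximal effect; nearly all actives have a fitted effect of over 60% in size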
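Cells stably selected in G418 were plated at 2000/well, grown 16-24 hr, then given compounds in DMSO with the PDE inhibitor […] (300 uM solution added) for 30 min at 37C; cAMP was read by HTRF.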
gsp antagonist – gsp mutant antagonism. gsp-mutant cells, cAMP HTRF, 30 min. Potency, µM (top dose mostly 76.9 µM), without a hit: at the highest dose activity change, negative = inhibition, actives largely listed as inhibitors. 340,000 tested, 0.4% active. AID 624288; calls by dose curve; cell line not stated here;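 further: intracellular cAMP measured with PDE inhibitor Ro 20-1724 present during compound exposure; potency means the concentration at half of the fitted maximal effect; on the % scale 0 is the no-effect control and ±100 the full control effect; nearly all actives have a fitted effect of over 65% in size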
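Cells, 2000/well, grown 16–24 h in DMEM 10% FBS with 0.5 mg/ml G418, then compounds plus […] (300 uM addition stock), 30 min at 37C. cAMP read by HTRF (cAMP-d2 and anti-cAMP antibody-K in lysis buffer) after 30 min RT.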
RXFP1 ag – activates the human relaxin receptor RXFP1; Q9HBX9; HEK293T-RXFP1 cAMP TR-FRET, 30 min; response scale: percent of porcine relaxin response, buffer zero; Potency, µM (titrated, usually from 57.5 µM), for the others: at the highest dose activation, most hits filed as activators; 370,000 tested, 0.3% active; further: potency means the concentration at half of the fitted maximal effect; on the % scale 0 is the no-effect control and ±100 the full control effect; nearly all actives have a fitted effect of over 60% in size
Target sequence (Q9HBX9 whole entry, looked up): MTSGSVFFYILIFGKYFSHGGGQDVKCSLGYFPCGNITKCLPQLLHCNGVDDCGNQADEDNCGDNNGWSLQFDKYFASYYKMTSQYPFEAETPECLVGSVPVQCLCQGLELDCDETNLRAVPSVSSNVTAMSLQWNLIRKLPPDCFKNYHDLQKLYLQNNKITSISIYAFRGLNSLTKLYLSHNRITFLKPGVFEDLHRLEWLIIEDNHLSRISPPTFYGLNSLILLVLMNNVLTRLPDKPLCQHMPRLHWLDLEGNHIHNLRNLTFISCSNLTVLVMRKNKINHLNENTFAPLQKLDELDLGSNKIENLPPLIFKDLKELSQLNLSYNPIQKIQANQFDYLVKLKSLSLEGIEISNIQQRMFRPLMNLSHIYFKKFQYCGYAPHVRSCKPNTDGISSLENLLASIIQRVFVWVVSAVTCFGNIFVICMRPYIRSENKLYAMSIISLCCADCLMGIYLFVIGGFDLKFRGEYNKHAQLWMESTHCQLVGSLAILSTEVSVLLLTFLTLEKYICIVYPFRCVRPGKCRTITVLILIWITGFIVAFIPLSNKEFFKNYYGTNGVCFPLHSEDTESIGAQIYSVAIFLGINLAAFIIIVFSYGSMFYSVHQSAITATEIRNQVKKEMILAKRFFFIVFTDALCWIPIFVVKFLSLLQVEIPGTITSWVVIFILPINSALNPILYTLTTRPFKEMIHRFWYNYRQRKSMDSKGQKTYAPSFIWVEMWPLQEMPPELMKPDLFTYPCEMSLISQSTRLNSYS
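HEK293 cells stably expressing RXFP1, treated 30 min at 37C with compounds plus PDE4 inhibitor Ro 20174; cAMP measured by HTRF TR-FRET. Normalized to buffer and 29 nM porcine relaxin; EC50 by Hill fit.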
CCT chaperon mod – modulators of cytosolic chaperonin (CCT/TRiC) activity; purified chaperonin ATPase assay, HTRF ADP detection, 30 min; activity change, % (no concentration beside the values), hits read low; 360,000 tested, 0.3% active; AID 651819; in the data active means activity change below about -30%; further: on the % scale 0 is the no-effect control and ±100 the full control effect
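TRiC (40 or 20 nM final, by batch activity) in 30 mM Tris pH 7.4, 100 mM KCl, 5 mM MgCl2, 1 mM DTT was treated with compound at 76 uM single dose, then 10 uM ATP, 30 min at 37 °C. ADP was read by HTRF Transcreener.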
Mm-Cpn inhibitor – inhibitors of Methanococcus maripaludis chaperonin TRiC (MmCpn) | purified Mm-Cpn ATPase, ADP Transcreener TR-FRET | Potency, µM (doses to about 76.9 µM), for the others: at the highest dose activity, negative = inhibition, actives largely listed as inhibitors | 330,000 tested, 0.031% active | AID 504842; further: potency means the concentration at half of the fitted maximal effect; on the % scale 0 is the no-effect control and ±100 the full control effect; nearly all actives have a fitted effect of over 80% in size
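Compound-treated chaperonin, 25 nM final, turns over 10 uM ATP at 37°C for 30 min following a 10 min preincubation; ADP generated competes with ADP-d2 for Eu-cryptate antibody, lowering FRET.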
RXFP1 antagonist – blocks the human relaxin receptor RXFP1 | Q9HBX9 | HEK293-RXFP1, relaxin-stimulated cAMP HTRF, 30 min; stronger effect = lower value | activity change, negative = inhibition, % at 57.5 µM | 350,000 tested, 0.59% active | AID 1259400;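 active means activity change of -60% or lower, but not beyond a set lower limit; inconclusive means change between -60% and -40%, or beyond the set limit; inactive means change above -40%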; further: on the % scale 0 is the no-effect control and ±100 the full control effect
* marks the source's active call; other numbers are inactive results; ? = inconclusive; / = no result given; [ ] = another dose, or the depositor's remark. Unless noted, the call rests on the fitted dose curve; in most records, active means well fitted curve in the direction sought with a large enough effect; inconclusive means small, poorly fitted or top-dose-only effect, or another doubt; inactive means no such curve, though single readings can be large; an effect the other way counts as inactive or inconclusive.

SMILES | gsp agonist | gsp antagonist | RXFP1 ag | CCT chaperon mod | Mm-Cpn inhibitor | RXFP1 antagonist
CCN(CC)C1CCN(C(=O)c2ccc3nc(Cc4ccc(OC)cc4)oc3c2)C1 (stereo not given) | 2% | 3% | 0% | -68* | 0% | 5
Cc1ccc(SCC(=O)N(C)CC(=O)Nc2cccc(F)c2)cc1 | 25% | -14% | 1% | -1 | -1% | -11
Cc1c(C(=O)Nc2nc3ccccc3[nH]2)oc2c(Cl)cccc12 | 10% | -4% | -1% | -30* | 0% | -4
COc1cc(CNCCO)cc(Br)c1OCc1ccccc1Cl | -13% | 25% | 0% | 0 | 1% | -76*
Cc1cc(N/N=C\c2ccccc2)nc(-c2ccccc2O)n1 | -8%[15.4 µM] | -12% | -1% | -2 | -4% | -18
Cc1ccccc1NC(=O)c1c(C)nn(-c2ccccc2)c1Cl | 17%[15.4 µM] | 6% | 0% | -40* | 0% | -8
S=c1[nH]nc(-c2ccncc2)n1/N=C/c1cn(-c2ccccc2)nc1-c1ccccc1 | ? | -3% | 3% | 1 | -1% | -36
O=P(CCCCCCCCCP(=O)(c1ccccc1)c1ccccc1)(c1ccccc1)c1ccccc1 | -26% | 40µM* | 0% | -1 | -1% | -72*
N#Cc1c(SCC(=O)Nc2nccs2)sc2c(O)cc(=O)[nH]c12 | -2% | 9% | 8% | -1 | -10% | -87*
Cc1oc2c(c1C(=O)c1ccccc1)C(=O)C(=O)c1ccccc1-2 | 1% | ? | 2% | 3 | -5% | -66*
Cc1cc(C(=O)CSc2nc3ccccc3[nH]2)c(C)n1CC1CCCO1 (stereo not given) | 7% | 32µM* | -1% | 0 | -1% | -38
CCOC(=O)N1CCN(c2nc(-c3ccc(F)cc3)cs2)CC1 | -35% | 32µM* | -1% | -1 | 0% | -12
CC(C)[C@H](NC(=O)[C@@H]1Cc2ccccc2CN1C(=O)OC(C)(C)C)C(=O)NC1CCCC1 | 8% | ? | 2% | -19 | -1% | -103*
Oc1ccc(/C=N/n2c(-c3ccco3)csc2=Nc2cccnc2)c(O)c1 | -4%[15.4 µM] | ? | 0% | 0 | 1% | -62*
CC(=O)Nc1ccc(S[C@@H](CCN2CC[C@H](O)CCC2=O)c2ccccc2)cc1 | 6% | 50µM* | -4% | 1 | 1% | /
CC1=C(C(=O)N(C)C)CC(CC(=O)NC(c2ccccc2)c2ccccc2)C(=O)N1Cc1ccc(F)cc1 (stereo not given) | -27% | / | / | -1 | / | 5
Cc1cc2ccccc2n1CCNC(=O)COc1ccccc1 | ? | -5% | 6% | -32* | -22% | 2
CCCCC(CC)CNC(=O)CC(C)OC(=O)CCC(=O)O (stereo not given) | / | / | / | / | / | 6
COc1ccccc1NC(=O)CSc1oc(-c2ccccc2)nc1S(=O)(=O)c1ccc(C)cc1 | / | / | 0% | / | / | -11
O=C(NC1CCS(=O)(=O)C1)C1CCCC1 (stereo not given) | -3% | 8% | 0% | -1 | -3% | 3
COc1ccc(CN2C(=O)c3cccnc3C2Nc2ccc(OC)c(Cl)c2)cc1 (stereo not given) | -44% | 7% | 2% | -71* | -11% | 0
O=C(CCC(=O)Nc1ccc(F)cc1)N/N=C/c1ccc(O)cc1O | ? | 7% | 0% | 3 | 0% | 14
CN(C)S(=O)(=O)c1cccc(NC(=S)N/N=C/c2cc(Br)ccc2O)c1 | -4%[15.4 µM] | 50µM* | 2% | -6 | -7% | -84*
COc1ccc(C(=O)Nc2nc3ccccc3s2)cc1 | 7% | ? | 2% | 0 | -4% | -66*
Cc1ccccc1-c1noc(-c2ccccc2OCC(=O)Nc2ccccc2[N+](=O)[O-])n1 | / | / | 4% | / | / | /
SMILES | gsp agonist | gsp antagonist | RXFP1 ag | CCT chaperon mod | Mm-Cpn inhibitor | RXFP1 antagonist
CCCC(CCC)(C(=O)OCC)C(=O)OCC | / | / | / | / | / | -12
CC(C)(C)C1CCc2c(sc(NC(=O)c3noc4c3CCCC4)c2C#N)C1 (stereo not given) | / | / | 1% | / | / | 3
CCOC(=O)c1cnc2ccccc2c1Nc1ccc(C(=O)O)cc1 | ? | -28% | 7% | 0 | -2% | 7
NC(=O)C1CCN(c2nc(-c3cccc4ccccc34)cs2)CC1 | / | / | / | / | -4% | /
CNC(=O)c1c[nH]n2c(=O)c(Cc3ccccc3F)c(C)nc12 | 15% | 11µM* | 1% | -2 | 1% | /
O=C1N(Cc2cccnc2)C[C@@H]2C[C@@H](c3cccc(OCc4ccccc4)c3)N3CCC[C@@]123 | 1%[15.4 µM] | ? | -2% | 3 | -7% | -3
CCc1nnc(NC(=O)CCC(=O)N2CCN(Cc3ccc(Cl)cc3)CC2)s1 | -46% | -11% | 0% | -4 | 0% | -15
OCCSc1ncnc2c1oc1ccccc12 | -3% | 20% | 12% | -1 | -18% | -2
COc1ccc(C(CCNCc2ccccc2)c2ccc(F)cc2)cc1 (stereo not given) | -4% | -3% | 0% | -1 | 0% | -1
CCn1cc(/C=N\NC(=O)Cc2ccc([N+](=O)[O-])cc2)c(C)n1 | -8%[15.4 µM] | 7% | 4% | -39* | -5% | -5
Cc1[nH]c(=S)[nH]c(=O)c1CCOc1ccccc1 | 24% | 5% | -1% | -1 | -7% | -81*
O=C(CCCn1c(=O)c2cccn2c2ccccc21)NCCc1ccc(Cl)cc1 | / | / | -1% | / | / | -71*
CCN(CC)c1ccc2c(-c3ccc(S(=O)(=O)O)cc3S(=O)(=O)[O-])c3ccc(=[N+](CC)CC)cc-3oc2c1 | 60%[15.4 µM] | 14% | 28µM* | 2 | -17% | 37
CC(On1c(-c2ccccc2)nc2ccc(Cl)cc21)C(=O)O (stereo not given) | 10% | -16% | 0% | -2 | -1% | 1
O=C(NCc1ccc(F)cc1)c1cccs1 | ? | 10% | 5% | -3 | 0% | -3
Cc1c(C(=O)N2CCOCC2)oc2c1-c1nn(CC(=O)NCc3ccccc3)cc1CC2 | / | / | -1% | / | / | 3
CCCC(=O)N1c2nc(-c3ccco3)nn2C2(CCCCC2)[C@@H]2CCCC[C@@H]21 | / | / | 0% | / | / | -66*
COc1ccccc1-c1nn(CCC(=O)Nc2ccc(C)cc2)c2nc(C)cc(C)c12 | / | / | 0% | / | / | /

From PubChem BioAssay
